Data on 47 compounds can be found in the supplement of paper PMC4709259.

Structures can show the parent of a compound that is named as a salt. ± gives the standard deviation.

Experiment [1] deals with Jurkat. Briefly: mean cell size (FSC-A) relative to DMSO control (fraction of control); higher = larger cells. As to conditions: 48 h. The essentials:
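Jurkat cells at 600 cells/µl were incubated for 1 h and then treated for 48h with the Enzo Screen-Well FDA Approved Drug Library v2.0 at 25µM, with DMSO at 0.9% (v/v) final. Compounds that reduced counts below 20% of controls were retested in 10-fold dilutions down to 25nM. Cell count and mean cell size, taken as forward scatter area, were measured by flow cytometry relative to solvent-only controls. Each plate carried 6-12 controls, and values are means of 3 biological replicates.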

Experiment [2] deals with Jurkat. Briefly: cell count relative to DMSO control (fraction of control); higher = more cells (less growth inhibition). As to conditions: 48 h.

As for `CC(=O)CC(c1ccccc1)c1c(O)c2ccccc2oc1=O` (centres undefined) [Warfarin·Na] (concentration: 25 µM), in the experiment on Jurkat [1], the mean cell size is 1.04 ± 0.051. Also, the cell count in the experiment on Jurkat [2] was determined as 0.708 ± 0.045.
The matching figures for `COc1ccccc1OCC(O)CN1CCN(CC(=O)Nc2c(C)cccc2C)CC1` (centres undefined) [Ranolazine·2HCl] (concentration: 25 µM): 0.987 ± 0.031 and 0.979 ± 0.084.
For `CC(=O)Oc1ccccc1C(=O)Nc1ncc([N+](=O)[O-])s1` [Nitazoxanide] (concentration: 2.5 µM) the same measures were 0.9325 ± 0.0054 and 0.862 ± 0.091.
Regarding `CN(C)CC/C=C1/c2ccccc2COc2ccc(CC(=O)O)cc21` [Olopatadine] (concentration: 25 µM), the mean cell size in the experiment with Jurkat [1] amounted to 0.976 ± 0.029. In addition, in the experiment with Jurkat [2], the cell count turned out to be 0.929 ± 0.1.
The matching figures for `O=C1CCCC(=O)C1C(=O)c1ccc(C(F)(F)F)cc1[N+](=O)[O-]` [Nitisinone] (concentration: 25 µM): 0.938 ± 0.017 and 0.936 ± 0.1.
For `COC1=CC(=O)C[C@@H](C)[C@]12Oc1c(Cl)c(OC)cc(OC)c1C2=O` [Griseofulvin] (concentration: 2.5 µM) the same measures were 0.975 ± 0.02 and 0.865 ± 0.099.
The matching figures for `C[C@@H](O[C@H]1OCCN(Cc2n[nH]c(=O)[nH]2)[C@H]1c1ccc(F)cc1)c1cc(C(F)(F)F)cc(C(F)(F)F)c1` [Aprepitant] (concentration: 2.5 µM): 1.08 ± 0.022 and 0.651 ± 0.024.
For the compound `CC(C)C(=O)OCC(=O)[C@@]12O[C@H](C3CCCCC3)O[C@@H]1C[C@H]1[C@@H]3CCC4=CC(=O)C=C[C@]4(C)[C@H]3[C@@H](O)C[C@@]12C` [Ciclesonide] (concentration: 2.5 µM), the mean cell size with Jurkat [1] is 0.9714 ± 0.0087. The cell count with Jurkat [2] was found to be 0.838 ± 0.08.
`Oc1c(Cl)cc(Cl)c(Cl)c1Cc1c(O)c(Cl)cc(Cl)c1Cl` [Hexachlorophene] (concentration: 2.5 µM) showed a mean cell size in the experiment with Jurkat [1] of 0.904 ± 0.016. Further, the cell count with Jurkat [2] is 0.433 ± 0.035.
Turning to `CC(C)(S)[C@@H](N)C(=O)O` [Penicillamine (D-Penicillamine)] (concentration: 25 µM), in the experiment on Jurkat [1], the mean cell size is 0.954 ± 0.042. In the experiment with Jurkat [2], this compound registered a cell count of 0.796 ± 0.074.
The matching figures for `COc1ccccc1Oc1c(NS(=O)(=O)c2ccc(C(C)(C)C)cc2)nc(-c2ncccn2)nc1OCCO` [Bosentan] (concentration: 25 µM): 0.975 ± 0.018 and 0.675 ± 0.068.
The matching figures for `CCC(C)(C)C(=O)O[C@H]1C[C@@H](C)C=C2C=C[C@H](C)[C@H](CC[C@@H]3C[C@@H](O)CC(=O)O3)[C@H]21` [Simvastatin] (concentration: 25 µM): 1.05 ± 0.054 and 0.698 ± 0.029.
For `CCOc1cc(CC(=O)N[C@@H](CC(C)C)c2ccccc2N2CCCCC2)ccc1C(=O)O` [Repaglinide] (concentration: 25 µM) the same measures were 1.03 ± 0.022 and 0.728 ± 0.063.
Regarding `N=C(N)NC(=O)c1nc(Cl)c(N)nc1N` [Amiloride·HCl·2H2O] (concentration: 25 µM), in the experiment with Jurkat [1], the mean cell size amounted to 0.945 ± 0.055. The cell count with Jurkat [2] was found to be 0.504 ± 0.045.
For `Cc1ccccc1N1C(=O)c2cc(S(N)(=O)=O)c(Cl)cc2NC1C` (centres undefined) [Metolazone] (concentration: 25 µM) the same measures were 0.997 ± 0.03 and 0.918 ± 0.095.
The matching figures for `Cc1nc(Nc2ncc(C(=O)Nc3c(C)cccc3Cl)s2)cc(N2CCN(CCO)CC2)n1` [Dasatinib] (concentration: 2.5 µM): 0.8161 ± 0.0028 and 1.03 ± 0.063.
The matching figures for `CCCN(CCC)CCc1cccc2c1CC(=O)N2` [Ropinirole·HCl] (concentration: 25 µM): 0.974 ± 0.012 and 0.958 ± 0.1.
Regarding `Nc1c(CC(=O)O)cccc1C(=O)c1ccc(Br)cc1` [Bromfenac] (concentration: 25 µM), the mean cell size in the experiment on Jurkat [1] worked out at 0.938 ± 0.018. For the same compound, in the experiment on Jurkat [2], the cell count was 1.05 ± 0.05.
In turn, `CN(C)CCC=C1c2ccccc2CCc2ccccc21` [Amitriptyline·HCl] (concentration: 25 µM) showed a mean cell size in the experiment on Jurkat [1] of 0.915 ± 0.037. The same compound gave a cell count in the experiment on Jurkat [2] of 0.798 ± 0.033.
For `Cc1cnc(NC(=O)C2=C(O)c3ccccc3S(=O)(=O)N2C)s1` [Meloxicam] (concentration: 25 µM) the same measures were 0.9071 ± 0.0086 and 0.808 ± 0.066.
For `Cc1c2oc3c(C)ccc(C(=O)N[C@@H]4C(=O)N[C@H](C(C)C)C(=O)N5CCC[C@H]5C(=O)N(C)CC(=O)N(C)[C@@H](C(C)C)C(=O)O[C@@H]4C)c3nc-2c(C(=O)N[C@@H]2C(=O)N[C@H](C(C)C)C(=O)N3CCC[C@H]3C(=O)N(C)CC(=O)N(C)[C@@H](C(C)C)C(=O)O[C@@H]2C)c(N)c1=O` [Dactinomycin (= Actinomycin D)] (concentration: 25 nM) the same measures were 0.784 ± 0.019 and 0.49 ± 0.11.
For the compound `C[C@@H]1[C@H](O)[C@@H](C)/C=C/C=C/C=C/C=C/C=C/C=C/C=C/[C@H](O[C@@H]2O[C@H](C)[C@@H](O)[C@H](N)[C@@H]2O)C[C@@H]2O[C@](O)(C[C@@H](O)C[C@@H](O)[C@H](O)CC[C@@H](O)C[C@@H](O)CC(=O)O[C@H]1C)C[C@H](O)[C@H]2C(=O)O` [Amphotericin B] (concentration: 25 µM), in the experiment with Jurkat [1], the mean cell size is 1.016 ± 0.0092. Also, in the experiment with Jurkat [2], the cell count was found to be 0.27 ± 0.024.
The compound `CC(C)(C)NC(=O)[C@@H]1C[C@@H]2CCCC[C@@H]2CN1C[C@@H](O)[C@H](Cc1ccccc1)NC(=O)[C@H](CC(N)=O)NC(=O)c1ccc2ccccc2n1` [Saquinavir Mesylate] (concentration: 25 µM) yielded a mean cell size in the experiment on Jurkat [1] of 0.963 ± 0.0039. Also, the cell count in the experiment with Jurkat [2] was 0.648 ± 0.065.
For `CN(C)CCc1c[nH]c2ccc(Cn3cncn3)cc12` [Rizatriptan Benzoate] (concentration: 25 µM) the same measures were 1.02 ± 0.039 and 0.844 ± 0.01.
Consider `O=C(O)c1ccc(-n2nc(-c3ccccc3O)nc2-c2ccccc2O)cc1` [Deferasirox] (concentration: 2.5 µM), for which the mean cell size in the experiment with Jurkat [1] came out at 1.07 ± 0.021. Besides, the cell count in the experiment with Jurkat [2] amounted to 0.636 ± 0.039.
The matching figures for `Cc1ccc(S(=O)(=O)NC(=O)NN2CCCCCC2)cc1` [Tolazamide] (concentration: 25 µM): 1.03 ± 0.053 and 0.657 ± 0.12.
On to `O=C1NC(=O)C(c2ccccc2)(c2ccccc2)N1` [Phenytoin] (concentration: 25 µM), for which the mean cell size in the experiment with Jurkat [1] was determined as 0.978 ± 0.042. In the experiment on Jurkat [2], this compound displayed a cell count of 0.74 ± 0.12.
Take `CCOC(=O)[C@H](CCc1ccccc1)N[C@@H](C)C(=O)N1[C@H](C(=O)O)C[C@@H]2CCC[C@@H]21` [Ramipril] (concentration: 25 µM): the mean cell size with Jurkat [1] was 1.01 ± 0.029. The same compound returned a cell count with Jurkat [2] of 0.965 ± 0.031.
For `COc1ccc2[nH]c([S@@+]([O-])Cc3ncc(C)c(OC)c3C)nc2c1` [Esomeprazole Potassium] (concentration: 25 µM) the same measures were 0.98 ± 0.027 and 0.868 ± 0.081.
In the experiment with Jurkat [1], `CN1C(=O)CC(C)(c2ccccc2)C1=O` (centres undefined) [Methsuximide] (concentration: 25 µM) registered a mean cell size of 1.03 ± 0.03. In addition, the cell count in the experiment on Jurkat [2] is 0.752 ± 0.068.
For `CCc1nn(CCCN2CCN(c3cccc(Cl)c3)CC2)c(=O)n1CCOc1ccccc1` [Nefazodone·HCl] (concentration: 25 µM) the same measures were 0.924 ± 0.015 and 0.601 ± 0.02.
The matching figures for `OC(CCN1CCCCC1)(c1ccccc1)C1CCCCC1` (centres undefined) [Trihexyphenidyl·HCl] (concentration: 25 µM): 1.04 ± 0.031 and 1.05 ± 0.066.
The matching figures for `COC(c1ccccc1)(c1ccccc1)[C@H](Oc1nc(C)cc(C)n1)C(=O)O` [Ambrisentan] (concentration: 25 µM): 0.975 ± 0.043 and 0.757 ± 0.088.
With `O=C(O)C(=O)O.[NH-][C@@H]1CCCC[C@H]1[NH-].[Pt+2]` [Oxaliplatin] (concentration: 25 µM), the mean cell size in the experiment with Jurkat [1] was determined as 1.01 ± 0.034. Besides, the cell count with Jurkat [2] was 0.326 ± 0.057.
For `CC(=O)OC(C)C[N+](C)(C)C` (centres undefined) [Methacholine Chloride] (concentration: 25 µM) the same measures were 1.05 ± 0.022 and 0.921 ± 0.049.
The matching figures for `Cc1ccc(C)c(OCCCC(C)(C)C(=O)O)c1` [Gemfibrozil] (concentration: 25 µM): 0.956 ± 0.026 and 0.91 ± 0.048.
For `O=C(O)CCCCCCCC(=O)O` [Azelaic Acid] (concentration: 25 µM) the same measures were 0.921 ± 0.062 and 0.477 ± 0.081.
`C=C[C@H]1CN2CC[C@H]1C[C@H]2[C@H](O)c1ccnc2ccc(OC)cc12` [Quinine·HCl·H2O] (concentration: 25 µM) returned a mean cell size in the experiment with Jurkat [1] of 1.06 ± 0.055. This compound had a cell count with Jurkat [2] of 0.637 ± 0.18.
For `CO[C@H]1/C=C/O[C@@]2(C)Oc3c(C)c(O)c4c(O)c(c5c(nc6cc(C)ccn65)c4c3C2=O)NC(=O)/C(C)=C\C=C\[C@H](C)[C@H](O)[C@@H](C)[C@@H](O)[C@@H](C)[C@H](OC(C)=O)[C@@H]1C` [Rifaximin] (concentration: 25 µM) the same measures were 0.922 ± 0.039 and 0.4 ± 0.12.
The matching figures for `CC1(C)S[C@@H]2[C@H](NC(=O)Cc3ccccc3)C(=O)N2[C@H]1C(=O)O` [Penicillin G Potassium (Benzylpenicillin)] (concentration: 25 µM): 0.948 ± 0.019 and 0.934 ± 0.041.
Regarding `O=C(O)C[C@H](O)C[C@H](O)/C=C/c1c(C2CC2)nc2ccccc2c1-c1ccc(F)cc1` [Pitavastatin Calcium] (concentration: 25 µM), in the experiment with Jurkat [1], the mean cell size was found to be 0.9938 ± 0.0093. Further, the cell count in the experiment with Jurkat [2] turned out to be 0.647 ± 0.065.
For `Nc1nc(Cl)nc2c1ncn2[C@H]1C[C@H](O)[C@@H](CO)O1` [Cladribine] (concentration: 250 nM) the same measures were 1.17 ± 0.034 and 0.268 ± 0.024.
Turning to `NC[C@@H]1O[C@H](O[C@H]2[C@@H](O)[C@H](O[C@@H]3[C@@H](O)[C@H](N)C[C@H](N)[C@H]3O[C@H]3O[C@H](CO)[C@@H](O)[C@H](O)[C@H]3N)O[C@@H]2CO)[C@H](N)[C@@H](O)[C@@H]1O` [Paromomycin Sulfate] (concentration: 25 µM), the mean cell size in the experiment with Jurkat [1] came out at 0.949 ± 0.012. In addition, in the experiment on Jurkat [2], the cell count is 0.773 ± 0.041.
The compound `CCCC(CCC)C(=O)O` [Valproate·Na] (concentration: 25 µM) gave a mean cell size in the experiment with Jurkat [1] of 0.999 ± 0.025. Besides, the cell count with Jurkat [2] came out at 1.01 ± 0.096.
For `C[C@H](CCC(=O)O)[C@H]1CC[C@H]2[C@@H]3[C@@H](O)C[C@@H]4C[C@H](O)CC[C@]4(C)[C@H]3CC[C@]12C` [Ursodiol] (concentration: 25 µM) the same measures were 1.01 ± 0.031 and 0.718 ± 0.096.
The matching figures for `N=C(NCCCCCCNC(=N)NC(=N)Nc1ccc(Cl)cc1)NC(=N)Nc1ccc(Cl)cc1` [Chlorhexidine Dihydrochloride] (concentration: 2.5 µM): 0.986 ± 0.017 and 0.763 ± 0.045.
In the case of `COc1ccc(C[C@@H]2c3cc(OC)c(OC)cc3CC[N@+]2(C)CCC(=O)OCCCCCOC(=O)CC[N@@+]2(C)CCc3cc(OC)c(OC)cc3[C@H]2Cc2ccc(OC)c(OC)c2)cc1OC` [Cisatracurium Besylate] (concentration: 25 µM), in the experiment with Jurkat [1], the mean cell size was determined as 1.004 ± 0.009. In addition, in the experiment with Jurkat [2], the cell count worked out at 0.624 ± 0.064.
